# According to publication PMC7862700, “An all-to-all approach to the identification of sequence-specific readers for epigenetic DNA modifications on cytosine”:
# Columns and labels:
# Test in all cases: DAPPL (digital affinity profiling via proximity ligation, sequencing); 10 mM Tris-HCl pH 7.5, 50 mM NaCl, 1 mM DTT, 4% glycerol, room temperature, 30 min; GST-TFs on glutathione beads, 16-mer random dsDNA library, 0.1% formaldehyde crosslink after washing; high values mean tight binding
# [1] = biological target: T1, FLI1 (Homo sapiens, UniProt Q01543 1-452); conditions: protein: recombinant; tags: N-terminal GST; dsDNA, one strand shown
# T1 sequence: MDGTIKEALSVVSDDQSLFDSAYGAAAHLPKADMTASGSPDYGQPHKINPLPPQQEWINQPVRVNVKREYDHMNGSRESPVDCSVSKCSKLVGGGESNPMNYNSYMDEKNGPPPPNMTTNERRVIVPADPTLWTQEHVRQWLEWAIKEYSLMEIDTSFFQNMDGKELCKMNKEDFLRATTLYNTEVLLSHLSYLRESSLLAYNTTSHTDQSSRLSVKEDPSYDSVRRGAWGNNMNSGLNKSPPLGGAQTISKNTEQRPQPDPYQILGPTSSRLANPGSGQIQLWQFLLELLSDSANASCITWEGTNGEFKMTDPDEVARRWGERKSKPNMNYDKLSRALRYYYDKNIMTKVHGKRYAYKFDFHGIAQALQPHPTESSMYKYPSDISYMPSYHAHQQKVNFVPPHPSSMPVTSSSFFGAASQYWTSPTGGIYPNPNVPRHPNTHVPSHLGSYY
# Summary of the method: (§1)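 GST fusions of human transcription factors were expressed in yeast and captured with glutathione beads. Once given DNA barcodes and pooled alongside a tag-only sample, they were incubated for 30 min at room temperature with 200 nmole of a random double-stranded 16-mer DNA library in Tris/NaCl/DTT/glycerol buffer, then washed, crosslinked (0.1% formaldehyde), proximity-ligated, PCR-amplified and sequenced on an Illumina NextSeq500. The binding signal of each hexamer is its read frequency for a factor divided by its frequency for the tag-only sample.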
# [2] = biological target: T2, ELK1 (Homo sapiens, UniProt P19419 1-428); conditions: protein: recombinant; tags: N-terminal GST; dsDNA, one strand shown
# T2 sequence: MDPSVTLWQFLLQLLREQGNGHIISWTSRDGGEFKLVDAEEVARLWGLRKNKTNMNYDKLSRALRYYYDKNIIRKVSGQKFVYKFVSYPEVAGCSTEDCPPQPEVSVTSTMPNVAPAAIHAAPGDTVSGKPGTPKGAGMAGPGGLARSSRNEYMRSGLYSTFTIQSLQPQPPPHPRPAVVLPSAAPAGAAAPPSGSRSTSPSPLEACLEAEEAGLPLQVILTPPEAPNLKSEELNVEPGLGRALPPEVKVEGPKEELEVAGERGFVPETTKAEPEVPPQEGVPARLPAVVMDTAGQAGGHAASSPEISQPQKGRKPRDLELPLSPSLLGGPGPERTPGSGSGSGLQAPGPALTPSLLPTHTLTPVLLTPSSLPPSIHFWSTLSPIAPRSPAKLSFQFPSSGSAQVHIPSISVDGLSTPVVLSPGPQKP
# Summary of the method: as §1
# [3] = biological target: T3, GABPA (Homo sapiens, UniProt Q06546 1-454); conditions: protein: recombinant; tags: N-terminal GST; dsDNA, one strand shown
# T3 sequence: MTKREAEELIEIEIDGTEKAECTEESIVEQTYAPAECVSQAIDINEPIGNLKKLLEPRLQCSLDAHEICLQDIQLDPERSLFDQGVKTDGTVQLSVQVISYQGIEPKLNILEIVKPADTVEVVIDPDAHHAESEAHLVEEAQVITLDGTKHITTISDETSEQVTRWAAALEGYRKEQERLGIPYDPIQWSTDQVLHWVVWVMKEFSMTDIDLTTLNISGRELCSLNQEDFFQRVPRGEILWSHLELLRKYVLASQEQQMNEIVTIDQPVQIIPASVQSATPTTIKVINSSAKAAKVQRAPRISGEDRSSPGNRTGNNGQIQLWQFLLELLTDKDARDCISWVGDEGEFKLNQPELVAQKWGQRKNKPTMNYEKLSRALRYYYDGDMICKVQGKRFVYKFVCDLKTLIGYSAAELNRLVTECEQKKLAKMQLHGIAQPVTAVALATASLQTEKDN
# Summary of the method: as §1
# [4] = biological target: T4, ERG (Homo sapiens, UniProt P11308 1-479); conditions: protein: recombinant; tags: N-terminal GST; dsDNA, one strand shown
# T4 sequence: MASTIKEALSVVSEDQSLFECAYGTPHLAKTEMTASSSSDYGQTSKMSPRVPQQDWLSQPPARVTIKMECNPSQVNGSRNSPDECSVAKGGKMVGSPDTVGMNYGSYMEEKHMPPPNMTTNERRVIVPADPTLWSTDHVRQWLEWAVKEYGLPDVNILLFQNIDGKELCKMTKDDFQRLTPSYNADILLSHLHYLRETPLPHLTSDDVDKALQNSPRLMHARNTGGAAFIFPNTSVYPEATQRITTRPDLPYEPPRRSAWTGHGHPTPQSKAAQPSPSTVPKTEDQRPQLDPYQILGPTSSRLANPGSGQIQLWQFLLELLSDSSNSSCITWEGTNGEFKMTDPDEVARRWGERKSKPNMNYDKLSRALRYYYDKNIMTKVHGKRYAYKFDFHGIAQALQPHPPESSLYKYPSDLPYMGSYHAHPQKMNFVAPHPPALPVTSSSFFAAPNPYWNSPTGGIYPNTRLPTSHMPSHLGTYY
# Summary of the method: as §1
# [5] = biological target: ELF1 (Homo sapiens, UniProt P32519 1-619); conditions: protein: recombinant; tags: N-terminal GST; dsDNA, one strand shown
# Summary of the method: as §1
# [6] = biological target: T5, EHF (Homo sapiens, UniProt Q9NZC4 1-300); conditions: protein: recombinant; tags: N-terminal GST; dsDNA, one strand shown
# T5 sequence: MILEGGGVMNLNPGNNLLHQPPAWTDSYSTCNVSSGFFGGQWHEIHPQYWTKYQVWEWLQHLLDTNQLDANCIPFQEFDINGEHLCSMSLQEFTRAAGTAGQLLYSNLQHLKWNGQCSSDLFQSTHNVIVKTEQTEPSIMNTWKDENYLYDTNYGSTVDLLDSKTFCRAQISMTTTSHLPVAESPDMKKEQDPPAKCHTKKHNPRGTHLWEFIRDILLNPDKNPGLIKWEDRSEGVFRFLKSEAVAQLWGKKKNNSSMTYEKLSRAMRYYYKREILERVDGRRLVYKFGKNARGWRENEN
# Summary of the method: as §1
# [7] = biological target: SPI1 (Homo sapiens, UniProt P17947 1-270); conditions: protein: recombinant; tags: N-terminal GST; dsDNA, one strand shown
# Summary of the method: as §1
# [8] = biological target: SPIB (Homo sapiens, UniProt Q01892 1-262); conditions: protein: recombinant; tags: N-terminal GST; dsDNA, one strand shown
# Summary of the method: as §1
# [9] = biological target: T6, ELK3 (Homo sapiens, UniProt P41970 1-407); conditions: protein: recombinant; tags: N-terminal GST; dsDNA, one strand shown
# T6 sequence: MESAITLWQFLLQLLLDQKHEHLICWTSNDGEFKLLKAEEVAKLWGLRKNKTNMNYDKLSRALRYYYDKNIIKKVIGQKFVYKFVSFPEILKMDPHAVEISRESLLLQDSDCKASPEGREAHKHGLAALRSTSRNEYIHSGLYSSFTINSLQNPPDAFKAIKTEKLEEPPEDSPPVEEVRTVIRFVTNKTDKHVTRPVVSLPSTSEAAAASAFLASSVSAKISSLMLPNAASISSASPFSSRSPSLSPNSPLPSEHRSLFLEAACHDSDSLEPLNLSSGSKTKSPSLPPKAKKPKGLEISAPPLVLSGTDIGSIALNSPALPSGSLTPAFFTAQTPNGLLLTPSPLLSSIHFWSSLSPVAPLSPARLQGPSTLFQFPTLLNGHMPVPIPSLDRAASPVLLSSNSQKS
# Summary of the method: as §1
# [10] = biological target: T7, FEV (Homo sapiens, UniProt Q99581 1-238); conditions: protein: recombinant; tags: N-terminal GST; dsDNA, one strand shown
# T7 sequence: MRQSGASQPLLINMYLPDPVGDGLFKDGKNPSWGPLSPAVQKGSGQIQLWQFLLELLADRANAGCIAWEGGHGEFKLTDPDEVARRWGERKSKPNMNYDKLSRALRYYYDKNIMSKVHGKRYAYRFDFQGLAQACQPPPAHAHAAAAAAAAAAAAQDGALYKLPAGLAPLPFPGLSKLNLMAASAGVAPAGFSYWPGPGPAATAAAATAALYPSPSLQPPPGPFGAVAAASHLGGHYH
# Summary of the method: as §1
# [11] = biological target: ETV5 (Homo sapiens, UniProt P41161 1-510); conditions: protein: recombinant; tags: N-terminal GST; dsDNA, one strand shown
# Summary of the method: as §1
# [12] = biological target: HSF1 (Homo sapiens, UniProt Q00613 1-529); conditions: protein: recombinant; tags: N-terminal GST; chain copies: 3; dsDNA, one strand shown
# Summary of the method: as §1
# [13] = biological target: T8, SPIC (Homo sapiens, UniProt Q8N5J4 1-248); conditions: protein: recombinant; tags: N-terminal GST; dsDNA, one strand shown
# T8 sequence: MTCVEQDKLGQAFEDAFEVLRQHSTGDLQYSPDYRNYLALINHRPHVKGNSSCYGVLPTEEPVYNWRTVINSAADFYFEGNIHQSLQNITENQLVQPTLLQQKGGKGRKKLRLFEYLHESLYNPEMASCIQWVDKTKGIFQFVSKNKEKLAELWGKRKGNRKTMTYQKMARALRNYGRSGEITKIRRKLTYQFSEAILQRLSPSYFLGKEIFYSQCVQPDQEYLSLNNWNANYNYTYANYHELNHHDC
# Summary of the method: as §1
# [14] = biological target: ELF4 (Homo sapiens, UniProt Q99607 1-663); conditions: protein: recombinant; tags: N-terminal GST; dsDNA, one strand shown
# Summary of the method: as §1
# [15] = biological target: T9, ELK4 (Homo sapiens, UniProt P28324-2 1-405); conditions: protein: recombinant; tags: N-terminal GST; dsDNA, one strand shown
# T9 sequence: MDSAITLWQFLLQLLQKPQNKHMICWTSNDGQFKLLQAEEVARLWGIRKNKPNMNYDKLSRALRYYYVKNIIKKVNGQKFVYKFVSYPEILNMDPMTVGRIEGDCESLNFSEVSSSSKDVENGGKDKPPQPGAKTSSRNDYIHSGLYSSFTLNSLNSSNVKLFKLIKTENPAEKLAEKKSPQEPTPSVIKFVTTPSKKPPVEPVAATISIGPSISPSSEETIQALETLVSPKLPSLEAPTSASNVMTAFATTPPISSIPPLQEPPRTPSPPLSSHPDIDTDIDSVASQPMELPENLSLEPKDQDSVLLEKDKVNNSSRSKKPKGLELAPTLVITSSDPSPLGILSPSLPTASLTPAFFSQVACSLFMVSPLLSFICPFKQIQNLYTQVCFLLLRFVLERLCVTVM
# Summary of the method: as §1
# [16] = biological target: T10, ETV2 (Homo sapiens, UniProt O00321 1-342); conditions: protein: recombinant; tags: N-terminal GST; dsDNA, one strand shown
# T10 sequence: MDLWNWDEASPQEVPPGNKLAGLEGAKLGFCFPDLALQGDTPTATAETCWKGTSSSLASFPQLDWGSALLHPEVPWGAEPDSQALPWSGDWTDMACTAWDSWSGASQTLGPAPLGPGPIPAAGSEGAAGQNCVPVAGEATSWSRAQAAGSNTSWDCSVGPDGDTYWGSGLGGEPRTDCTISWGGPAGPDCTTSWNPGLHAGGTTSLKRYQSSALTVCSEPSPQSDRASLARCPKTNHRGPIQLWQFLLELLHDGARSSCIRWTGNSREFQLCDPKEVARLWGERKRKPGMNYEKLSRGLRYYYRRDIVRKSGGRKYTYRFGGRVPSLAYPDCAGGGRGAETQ
# Summary of the method: as §1
# [17] = biological target: T11, ELF3 (Homo sapiens, UniProt P78545 1-371); conditions: protein: recombinant; tags: N-terminal GST; dsDNA, one strand shown
# T11 sequence: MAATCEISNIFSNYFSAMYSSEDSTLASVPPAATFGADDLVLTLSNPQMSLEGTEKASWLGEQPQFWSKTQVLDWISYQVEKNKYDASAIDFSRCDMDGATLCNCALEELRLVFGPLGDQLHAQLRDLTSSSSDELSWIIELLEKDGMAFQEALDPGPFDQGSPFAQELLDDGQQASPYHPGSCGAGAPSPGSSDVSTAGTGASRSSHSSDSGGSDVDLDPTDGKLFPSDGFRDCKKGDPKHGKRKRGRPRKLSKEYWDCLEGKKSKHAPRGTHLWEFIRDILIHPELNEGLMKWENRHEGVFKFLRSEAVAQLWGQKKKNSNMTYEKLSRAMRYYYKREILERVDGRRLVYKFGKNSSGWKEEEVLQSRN
# Summary of the method: as §1
# [18] = biological target: CRX (Homo sapiens, UniProt O43186 1-299); conditions: protein: recombinant; tags: N-terminal GST; dsDNA, one strand shown
# Summary of the method: as §1
# [19] = biological target: ETV1 (Homo sapiens, UniProt P50549 1-477); conditions: protein: recombinant; tags: N-terminal GST; dsDNA, one strand shown
# Summary of the method: as §1
# Sequence of ELF4 (Q99607 whole entry): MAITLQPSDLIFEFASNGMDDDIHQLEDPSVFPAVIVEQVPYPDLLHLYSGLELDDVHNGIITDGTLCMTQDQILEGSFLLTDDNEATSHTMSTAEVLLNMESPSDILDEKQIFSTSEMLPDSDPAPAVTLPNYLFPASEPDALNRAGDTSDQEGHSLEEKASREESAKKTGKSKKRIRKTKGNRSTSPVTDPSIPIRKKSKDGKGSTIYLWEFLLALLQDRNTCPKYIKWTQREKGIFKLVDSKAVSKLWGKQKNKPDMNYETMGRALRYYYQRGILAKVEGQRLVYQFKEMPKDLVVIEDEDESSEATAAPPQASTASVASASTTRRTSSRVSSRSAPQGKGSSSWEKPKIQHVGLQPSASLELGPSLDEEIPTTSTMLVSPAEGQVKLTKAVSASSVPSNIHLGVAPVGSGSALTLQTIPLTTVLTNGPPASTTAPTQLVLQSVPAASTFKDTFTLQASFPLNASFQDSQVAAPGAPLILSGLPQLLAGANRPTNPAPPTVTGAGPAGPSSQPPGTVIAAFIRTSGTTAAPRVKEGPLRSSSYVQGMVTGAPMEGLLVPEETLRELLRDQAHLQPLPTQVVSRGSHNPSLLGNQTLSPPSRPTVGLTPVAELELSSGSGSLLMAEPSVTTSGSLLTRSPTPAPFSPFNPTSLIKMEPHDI
# Sequence of ELF1 (P32519 whole entry): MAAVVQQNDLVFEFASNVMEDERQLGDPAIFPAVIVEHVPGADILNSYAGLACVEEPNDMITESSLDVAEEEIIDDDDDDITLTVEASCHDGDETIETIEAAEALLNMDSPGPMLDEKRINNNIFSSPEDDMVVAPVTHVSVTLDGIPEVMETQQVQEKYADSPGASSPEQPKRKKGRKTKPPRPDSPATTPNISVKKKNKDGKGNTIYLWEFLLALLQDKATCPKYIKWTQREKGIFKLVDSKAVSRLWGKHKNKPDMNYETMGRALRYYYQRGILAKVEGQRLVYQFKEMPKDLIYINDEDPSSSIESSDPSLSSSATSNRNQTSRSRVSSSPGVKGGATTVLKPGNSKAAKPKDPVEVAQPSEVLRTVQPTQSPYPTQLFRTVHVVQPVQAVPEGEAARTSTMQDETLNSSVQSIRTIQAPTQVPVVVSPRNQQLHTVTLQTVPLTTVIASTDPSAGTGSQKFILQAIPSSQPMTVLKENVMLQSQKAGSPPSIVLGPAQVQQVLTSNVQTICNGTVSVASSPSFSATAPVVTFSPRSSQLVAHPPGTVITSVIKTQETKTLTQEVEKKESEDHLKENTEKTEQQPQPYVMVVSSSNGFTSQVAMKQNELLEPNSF
# Sequence of HSF1 (Q00613 whole entry): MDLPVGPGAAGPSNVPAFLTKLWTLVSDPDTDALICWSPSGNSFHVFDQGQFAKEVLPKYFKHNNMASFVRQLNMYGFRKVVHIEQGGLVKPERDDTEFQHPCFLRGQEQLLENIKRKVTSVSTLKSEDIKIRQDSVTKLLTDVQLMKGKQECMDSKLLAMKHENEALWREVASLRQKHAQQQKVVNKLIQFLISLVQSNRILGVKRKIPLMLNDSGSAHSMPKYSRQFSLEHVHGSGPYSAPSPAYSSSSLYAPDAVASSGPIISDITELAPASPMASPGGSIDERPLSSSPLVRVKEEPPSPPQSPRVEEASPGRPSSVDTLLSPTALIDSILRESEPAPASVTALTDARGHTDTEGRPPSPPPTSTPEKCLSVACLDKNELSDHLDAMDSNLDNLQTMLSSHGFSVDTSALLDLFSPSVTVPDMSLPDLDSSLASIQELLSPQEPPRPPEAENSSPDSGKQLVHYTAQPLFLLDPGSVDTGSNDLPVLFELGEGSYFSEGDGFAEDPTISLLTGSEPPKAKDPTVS
# Sequence of ETV5 (P41161 whole entry): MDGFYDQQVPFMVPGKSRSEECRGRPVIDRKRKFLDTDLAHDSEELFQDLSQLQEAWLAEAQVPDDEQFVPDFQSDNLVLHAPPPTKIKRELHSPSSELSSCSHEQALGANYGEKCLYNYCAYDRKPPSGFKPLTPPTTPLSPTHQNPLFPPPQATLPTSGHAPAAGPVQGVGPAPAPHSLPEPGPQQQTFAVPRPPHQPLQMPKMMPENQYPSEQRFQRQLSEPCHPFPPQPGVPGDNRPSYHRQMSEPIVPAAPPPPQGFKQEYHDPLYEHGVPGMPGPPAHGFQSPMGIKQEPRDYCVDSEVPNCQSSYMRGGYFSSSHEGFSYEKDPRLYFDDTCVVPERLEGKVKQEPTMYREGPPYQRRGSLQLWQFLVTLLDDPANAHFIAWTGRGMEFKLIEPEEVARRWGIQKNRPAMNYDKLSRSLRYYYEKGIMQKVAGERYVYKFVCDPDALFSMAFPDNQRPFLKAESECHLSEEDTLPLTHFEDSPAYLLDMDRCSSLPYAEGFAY
# Sequence of ETV1 (P50549 whole entry): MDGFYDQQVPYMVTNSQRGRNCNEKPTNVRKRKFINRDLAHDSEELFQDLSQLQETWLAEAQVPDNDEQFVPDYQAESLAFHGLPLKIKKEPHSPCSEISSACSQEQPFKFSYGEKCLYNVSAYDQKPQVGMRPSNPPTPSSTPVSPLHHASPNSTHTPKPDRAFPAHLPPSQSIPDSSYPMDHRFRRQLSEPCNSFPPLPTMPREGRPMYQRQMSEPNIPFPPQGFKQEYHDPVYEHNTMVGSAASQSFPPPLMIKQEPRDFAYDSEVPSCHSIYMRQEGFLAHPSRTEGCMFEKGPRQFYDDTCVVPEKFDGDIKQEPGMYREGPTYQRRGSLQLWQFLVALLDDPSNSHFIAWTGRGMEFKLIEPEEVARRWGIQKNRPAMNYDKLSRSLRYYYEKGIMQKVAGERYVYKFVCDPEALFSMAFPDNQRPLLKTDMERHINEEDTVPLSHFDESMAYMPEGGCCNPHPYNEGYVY
# Sequence of CRX (O43186 whole entry): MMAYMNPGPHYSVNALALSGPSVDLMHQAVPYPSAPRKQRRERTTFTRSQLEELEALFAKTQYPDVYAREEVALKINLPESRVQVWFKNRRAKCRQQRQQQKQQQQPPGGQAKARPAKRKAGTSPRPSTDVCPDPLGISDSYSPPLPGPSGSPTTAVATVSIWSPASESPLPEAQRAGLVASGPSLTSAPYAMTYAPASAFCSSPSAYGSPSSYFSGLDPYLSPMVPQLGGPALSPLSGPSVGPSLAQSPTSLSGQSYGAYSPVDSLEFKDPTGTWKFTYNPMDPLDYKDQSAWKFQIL
# Sequence of SPIB (Q01892 whole entry): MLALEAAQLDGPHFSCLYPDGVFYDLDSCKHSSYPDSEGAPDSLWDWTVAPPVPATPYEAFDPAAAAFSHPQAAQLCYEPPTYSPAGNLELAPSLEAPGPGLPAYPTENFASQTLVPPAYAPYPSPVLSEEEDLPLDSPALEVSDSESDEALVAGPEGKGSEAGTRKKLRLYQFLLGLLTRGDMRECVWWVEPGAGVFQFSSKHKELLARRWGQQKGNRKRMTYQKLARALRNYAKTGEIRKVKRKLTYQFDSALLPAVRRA
sequence,measurement,setting,value
AATGAA,binding signal,[1],"1.11 fold enrichment (6-mer frequency, TF over GST control)"
same,binding signal,[2],"1.1 fold enrichment (6-mer frequency, TF over GST control)"
same,binding signal,[3],"1.22 fold enrichment (6-mer frequency, TF over GST control)"
same,binding signal,[4],"1.21 fold enrichment (6-mer frequency, TF over GST control)"
same,binding signal,[5],"1.15 fold enrichment (6-mer frequency, TF over GST control)"
same,binding signal,[6],"1.18 fold enrichment (6-mer frequency, TF over GST control)"
same,binding signal,[7],"1.24 fold enrichment (6-mer frequency, TF over GST control)"
same,binding signal,[8],"1.2 fold enrichment (6-mer frequency, TF over GST control)"
same,binding signal,[9],"1.26 fold enrichment (6-mer frequency, TF over GST control)"
same,binding signal,[10],"1.11 fold enrichment (6-mer frequency, TF over GST control)"
same,binding signal,[11],"1.16 fold enrichment (6-mer frequency, TF over GST control)"
same,binding signal,[12],"1.12 fold enrichment (6-mer frequency, TF over GST control)"
same,binding signal,[13],"1.26 fold enrichment (6-mer frequency, TF over GST control)"
same,binding signal,[14],"1.2 fold enrichment (6-mer frequency, TF over GST control)"
same,binding signal,[15],"1.24 fold enrichment (6-mer frequency, TF over GST control)"
same,binding signal,[16],"1.08 fold enrichment (6-mer frequency, TF over GST control)"
same,binding signal,[17],"1.24 fold enrichment (6-mer frequency, TF over GST control)"
same,binding signal,[18],"1.03 fold enrichment (6-mer frequency, TF over GST control)"
same,binding signal,[19],"1.17 fold enrichment (6-mer frequency, TF over GST control)"
